Test results reported in PubChem BioAssay AID1159580 (chemical genetic matrix, 2015).
About 2,000 (36%) of roughly 5,500 compounds were called active. Not shown: some 18% with an inconclusive outcome. Rule as the data show it: active = normalized growth mostly below about 0.91 (no sharp cut-off); inconclusive = no clear call, values can overlap the other calls; inactive = mostly above about 0.92. This is one part of the list.

Test: chemical genetic growth profiling, strain panel (AID 1159580);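 also: tested at 20 µM; growth read once vehicle control cultures reached saturation at 30 °C; 1 = growth at the plate median or of vehicle wells; lower values mean less growth of the strain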
Details: growth OD

Measured: normalized growth

COC(=O)C[C@H]1C(C)(C)[C@@H](OC(C)=O)[C@@H]2CC3=C4CC(=O)O[C@@H](c5ccoc5)[C@]4(C)CCC3[C@@]1(C)C2=O (some centres not stated)
inactive: S. cerevisiae deletion strains, locus YJR066W, strain TOR1, active compounds read low 0.954 | S. cerevisiae deletion strains, locus YJR075W, strain HOC1, active compounds read low 0.997 | S. cerevisiae deletion strains, locus YKL009W, strain mrt4, active compounds read low 0.986 | S. cerevisiae deletion strains, locus YKL068W, active compounds read low 1 | S. cerevisiae deletion strains, locus YKL085W, strain MDH1 (second series), active compounds read low 0.993 | S. cerevisiae deletion strains, locus YKL085W, strain MDH1, active compounds read low 0.993 | S. cerevisiae deletion strains, locus YKL160W, strain elf1, active compounds read low 1.02 | S. cerevisiae deletion strains, locus YKR001C, strain vps1, active compounds read low 1.01 | S. cerevisiae deletion strains, locus YKR026C, strain gcn3, active compounds read low 0.992 | S. cerevisiae deletion strains, locus YKR091W, strain srl3, active compounds read low 0.996 | S. cerevisiae deletion strains, locus YLL001W, strain dnm1, active compounds read low 0.949 | S. cerevisiae deletion strains, locus YLL026W, active compounds read low 0.998 | S. cerevisiae deletion strains, locus YLL041C, strain sdh2, active compounds read low 0.997 | S. cerevisiae deletion strains, locus YLR027C, strain aat2, active compounds read low 0.998 | S. cerevisiae deletion strains, locus YLR039C, strain RIC1, active compounds read low 0.993 | S. cerevisiae deletion strains, locus YLR058C, strain SHM2, active compounds read low 1 | S. cerevisiae deletion strains, locus YLR102C, strain apc9, active compounds read low 1.01 | S. cerevisiae deletion strains, locus YLR113W, strain HOG1, active compounds read low 1.03 | S. cerevisiae deletion strains, locus YLR221C, strain rsa3, active compounds read low 0.961 | S. cerevisiae deletion strains, locus YLR258W, strain gsy2, active compounds read low 1.01 | S. cerevisiae deletion strains, locus YLR262C, strain YPT6 (second series), active compounds read low 1.02 | S. cerevisiae deletion strains, locus YLR268W, strain sec22, active compounds read low 0.993 | S. cerevisiae deletion strains, locus YLR320W, strain mms22, active compounds read low 0.978 | S. cerevisiae deletion strains, locus YLR330W, strain CHS5, active compounds read low 1 | S. cerevisiae deletion strains, locus YLR342W, strain FKS1 (second series), active compounds read low 1.02 | S. cerevisiae deletion strains, locus YLR342W, strain FKS1, active compounds read low 1.02 | S. cerevisiae deletion strains, locus YLR357W, strain rsc2, active compounds read low 1.01 | S. cerevisiae deletion strains, locus YLR370C, strain arc18, active compounds read low 0.986 | S. cerevisiae deletion strains, locus YLR371W, strain rom2, active compounds read low 0.983 | S. cerevisiae deletion strains, locus YLR384C, strain iki3, active compounds read low 0.985 | S. cerevisiae deletion strains, locus YLR418C, strain cdc73, active compounds read low 1.04 | S. cerevisiae deletion strains, locus YML016C, strain PPZ1, active compounds read low 0.992 | S. cerevisiae deletion strains, locus YML032C, strain rad52, active compounds read low 0.974 | S. cerevisiae deletion strains, locus YML120C, strain ndi1, active compounds read low 1.01 | S. cerevisiae deletion strains, locus YML124C, strain tub3, active compounds read low 1.01 | S. cerevisiae deletion strains, locus YMR058W, strain fet3, active compounds read low 0.993 | S. cerevisiae deletion strains, locus YMR078C, strain ctf18, active compounds read low 1.01 | S. cerevisiae deletion strains, locus YMR125W, strain sto1, active compounds read low 1.01 | S. cerevisiae deletion strains, locus YMR129W, active compounds read low 0.988 | S. cerevisiae deletion strains, locus YMR205C, strain PFK2, active compounds read low 1.02 | S. cerevisiae deletion strains, locus YMR223W, strain ubp8, active compounds read low 0.998 | S. cerevisiae deletion strains, locus YMR231W, strain pep5, active compounds read low 0.998 | S. cerevisiae deletion strains, locus YMR263W, strain SAP30, active compounds read low 1.01 | S. cerevisiae deletion strains, locus YMR307W, strain GAS1, active compounds read low 0.927 | S. cerevisiae deletion strains, locus YNL067W, strain RPL9B, active compounds read low 1.01 | S. cerevisiae deletion strains, locus YNL071W, strain lat1, active compounds read low 1 | S. cerevisiae deletion strains, locus YNL128W, strain TEP1, active compounds read low 0.99 | S. cerevisiae deletion strains, locus YNL153C, strain GIM3, active compounds read low 1.02 | S. cerevisiae deletion strains, locus YNL183C, strain NPR1, active compounds read low 0.958 | S. cerevisiae deletion strains, locus YNL209W, strain ssb2, active compounds read low 1 | S. cerevisiae deletion strains, locus YNL233W, strain BNI4, active compounds read low 1.01 | S. cerevisiae deletion strains, locus YNL248C, strain rpa49, active compounds read low 0.961 | S. cerevisiae deletion strains, locus YNL250W, strain rad50, active compounds read low 1 | S. cerevisiae deletion strains, locus YNL271C, strain bni1, active compounds read low 0.982 | S. cerevisiae deletion strains, locus YNL298W, strain CLA4, active compounds read low 1.01 | S. cerevisiae deletion strains, locus YNL307C, strain MCK1, active compounds read low 1.01 | S. cerevisiae deletion strains, locus YNL322C, strain KRE1 (second series), active compounds read low 1.01 | S. cerevisiae deletion strains, locus YNR049C, strain mso1, active compounds read low 0.994 | S. cerevisiae deletion strains, locus YNR052C, strain pop2, active compounds read low 1.01 | S. cerevisiae deletion strains, locus YOL012C, strain htz1 1.31 | S. cerevisiae deletion strains, locus YOL147C, strain pex11, active compounds read low 0.999 | S. cerevisiae deletion strains, locus YOR001W, strain rrp6, active compounds read low 0.939 | S. cerevisiae deletion strains, locus YOR061W, strain CKA2, active compounds read low 0.995 | S. cerevisiae deletion strains, locus YOR069W, strain VPS5, active compounds read low 1 | S. cerevisiae deletion strains, locus YOR070C, strain gyp1, active compounds read low 0.991 | S. cerevisiae deletion strains, locus YOR080W, strain dia2, active compounds read low 0.987 | S. cerevisiae deletion strains, locus YOR083W, strain WHI5, active compounds read low 1.02 | S. cerevisiae deletion strains, locus YOR106W, strain vam3, active compounds read low 1.02 | S. cerevisiae deletion strains, locus YOR136W, strain idh2, active compounds read low 0.987 | S. cerevisiae deletion strains, locus YOR144C, strain elg1, active compounds read low 0.998 | S. cerevisiae deletion strains, locus YOR184W, strain ser1, active compounds read low 0.987 | S. cerevisiae deletion strains, locus YOR231W, strain MKK1, active compounds read low 0.988 | S. cerevisiae deletion strains, locus YOR265W, strain rbl2, active compounds read low 1 | S. cerevisiae deletion strains, locus YOR270C, strain vph1, active compounds read low 0.888 | S. cerevisiae deletion strains, locus YOR290C, strain snf2, active compounds read low 1.03 | S. cerevisiae deletion strains, locus YOR316C, strain cot1, active compounds read low 1.01 | S. cerevisiae deletion strains, locus YPL051W, strain arl3, active compounds read low 1 | S. cerevisiae deletion strains, locus YPL078C, strain atp4, active compounds read low 1.01 | S. cerevisiae deletion strains, locus YPL106C, strain sse1, active compounds read low 1.04 | S. cerevisiae deletion strains, locus YPL240C, strain hsp82, active compounds read low 1 | S. cerevisiae deletion strains, locus YPL256C, strain CLN2, active compounds read low 0.983 | S. cerevisiae deletion strains, locus YPR119W, strain clb2, active compounds read low 0.996 | S. cerevisiae deletion strains, locus YPR141C, strain kar3, active compounds read low 1 | S. cerevisiae deletion strains, locus YPR163C, strain tif3, active compounds read low 1 | S. cerevisiae deletion strains, locus YPR167C, strain met16, active compounds read low 0.995 | S. cerevisiae deletion strains, strain wtn01, active compounds read low 0.978 | S. cerevisiae strains, strain wild type, active compounds read low 0.997
